Reference: PubChem BioAssay (Tox21)
Records with an inconclusive call do not appear. A call without a number means that no potency is given here. Active and inactive are the calls of the source. The call rests on the fitted dose curve; in most records, active means well fitted activation curve with a large enough effect in the repeat runs; inconclusive means weak or mixed curves; inactive means flat fitted curve, though single readings scatter.

Test: A CellTox Green Cytotoxicity Assay to monitor cytotoxicity in HEK293 cells - 40 hour (AID 1224871); further: nearly all actives have a fitted effect of over 45% in size
Conditions: CellTox Green fluorescence; series mostly up to 76.8 µM
From the text: National Center for Advancing Translational Sciences [NCATS]
NIH Chemical Genomics Center [NCGC]
U.S. Environmental Protection Agency [EPA]
National Institutes of Environmental Health Sciences [NIEHS]
National Toxicology Program [NTP]
Cell-based models are critical for drug discovery. Determining the natural cytotoxic effects resulting from test compounds is an essential research activity. A CellTox Green Cytotoxicity Assay to monitor cytotoxicity in real time of continues cell culture during 40 hours of the compound treatment was used to screen Tox21 10K library compounds in Hek293 cells. CellTox Green Cytotoxicity Assay is a nonlytic, homogeneous, biofluorescent method to measure cytotoxicity in cell culture after experimental manipulation. The assay system uses a proprietary asymmetric cyanine dye that is excluded from viable cells but preferentially stains the dead cell's DNA. […] Viable cells produce no appreciable increases in fluorescence. Therefore, the fluorescence signal produced by the binding interaction with dead cell DNA is proportional to cytotoxicity.
The mixture of Hek293 cell suspension and reagents were dispensed at 600cells/6 ul/well in 1536-well tissue culture treated black solid bottom plates using a Multidrop dispenser. After the assay plates were incubated at a 37 C/5% CO2 incubator for 5 hours, 23 nL of compounds dissolved in DMSO, positive and negative controls was transferred to the assay plate by a pintool work station. The plates were incubated at 37 C for 40 hours. The fluorescence intensity were measured at 0h, 8h, 16h, 24h, 32h and 40h time points using ViewLux plate reader during compound treatment.
Potency means the concentration at half of the fitted maximal effect.

Q: With `O=Cc1c2ccccc2c(Cl)c2ccccc12` as the molecule, how does the Potency read?
A: Its Potency is “inactive”.

Q: Which Potency does the source give for `Cc1cccc(O)c1N` here?
A: Its Potency is “inactive”.

Q: For `N#CCCN(CCO)CCO`, which Potency is on record?
A: Its Potency is “inactive”.

Q: For `O=C1c2ccccc2C(=O)C1(O)O`, which Potency is on record?
A: The Potency was “inactive”.

Q: With `O=C(O)CCC(=O)C(=O)O` as the molecule, how does the Potency read?
A: Its Potency is “inactive”.

Q: Which Potency does the source give for `OCCOCC#CCOCCO` here?
A: Its Potency is “inactive”.

Q: With `COc1ccc(OC(=O)N(CC(=O)O)Cc2ccc(OCCc3nc(-c4ccccc4)oc3C)cc2)cc1` as the molecule, how does the Potency read?
A: The Potency was “inactive”.

Q: With `Brc1cc(Br)c(Oc2cc(Br)c(Br)cc2Br)cc1Br` as the molecule, how does the Potency read?
A: The Potency was “inactive”.

Q: For `Clc1cc(Cl)nc(Cl)n1`, which Potency is on record?
A: Its Potency is “inactive”.

Q: For `O=c1c(O)c(-c2ccc(O)cc2)oc2cc(O)cc(O)c12`, which Potency is on record?
A: Its Potency is “inactive”.

Q: Which Potency does the source give for `CN1C(C(=O)Nc2ccccn2)=C(O)c2sccc2S1(=O)=O` here?
A: The Potency was “inactive”.

Q: Which Potency does the source give for `C[C@@H](O)[C@H]1C(=O)N2C(C(=O)O)=C([C@H]3CCCO3)S[C@H]12` here?
A: Its Potency is “inactive”.

Q: Which Potency does the source give for `O=C1Cc2ccccc2N1c1c(Cl)cccc1Cl` here?
A: The Potency was “inactive”.

Q: Which Potency does the source give for `O=C(/C=C/c1ccccc1)OCCc1ccccc1` here?
A: Its Potency is “inactive”.

Q: Which Potency does the source give for `CC(C)=CCC1C(=O)N(c2ccccc2)N(c2ccccc2)C1=O` here?
A: Its Potency is “inactive”.

Q: For `CCOC(=O)c1ccc(OCCN2C[C@H](O)[C@@H](O)[C@H](O)[C@H]2CO)cc1`, which Potency is on record?
A: Its Potency is “inactive”.

Q: With `C[C@@H](CN(C)C)CN1c2ccccc2Sc2ccccc21` as the molecule, how does the Potency read?
A: Its Potency is 16.9 µM (active).

Q: With `C=C(C)C(=O)OCCOCCOC(=O)C(=C)C` as the molecule, how does the Potency read?
A: The Potency was “inactive”.

Q: Which Potency does the source give for `Cc1ccc(OC(=O)c2ccccc2O)cc1` here?
A: The Potency was 49 µM (active).

Q: With `O=C(Nc1cccc2c(=O)cc(-c3nn[nH]n3)oc12)c1ccc(OCCCCc2ccccc2)cc1` as the molecule, how does the Potency read?
A: Its Potency is “inactive”.

Q: With `CC(C)(C)CC(=O)OCC(=O)[C@@]1(O)CC[C@H]2[C@@H]3CCC4=CC(=O)C=C[C@]4(C)[C@H]3[C@@H](O)C[C@@]21C` as the molecule, how does the Potency read?
A: The Potency was “inactive”.

Q: With `Cc1cccc(N(C)C(=S)Oc2ccc3c(c2)CCC3)c1` as the molecule, how does the Potency read?
A: Its Potency is “inactive”.

Q: Which Potency does the source give for `CCCCCC[C@@H](O)C/C=C\CCCCCCCC(=O)O` here?
A: The Potency was “inactive”.

Q: For `CCCCCC[C@@H](O)C/C=C\CCCCCCCC(=O)OCC(O)CO` (stereo not given in full), which Potency is on record?
A: The Potency was “inactive”.

Q: Which Potency does the source give for `Cc1cc(C)cc(N)c1` here?
A: The Potency was “inactive”.

Q: For `Cc1cc(C)c(N)cc1C`, which Potency is on record?
A: The Potency was “inactive”.

Q: For `CCC1CO1` (stereo not given), which Potency is on record?
A: The Potency was “inactive”.

Q: Which Potency does the source give for `COc1cc(C(=O)NC2CCN(C)CC2)ccc1Nc1ncc2c(n1)N(C1CCCC1)CC(F)(F)C(=O)N2C` here?
A: Its Potency is 35.7 µM (active).

Q: With `FC(F)(F)c1ccccc1Cl` as the molecule, how does the Potency read?
A: Its Potency is “inactive”.

Q: For `CCCCN(CCN(CCCC)C(=O)N1CCOCC1)C(=O)N1CCOCC1`, which Potency is on record?
A: The Potency was “inactive”.

Q: For `CC[N+](CC)(CCNC(=O)C(=O)NCC[N+](CC)(CC)Cc1ccccc1Cl)Cc1ccccc1Cl`, which Potency is on record?
A: The Potency was “inactive”.

Q: For `C[C@]12CC[C@@H]3c4ccc(O)cc4CC[C@H]3[C@@H]1CC[C@@H]2OC(=O)CCC1CCCC1`, which Potency is on record?
A: The Potency was 54.9 µM (active).

Q: With `O=C=Nc1ccc(Cl)c(Cl)c1` as the molecule, how does the Potency read?
A: The Potency was “inactive”.

Q: Which Potency does the source give for `Oc1cccc(Nc2ccccc2)c1` here?
A: Its Potency is “inactive”.

Q: With `Clc1ccc(Nc2nnc(Cc3ccncc3)c3ccccc23)cc1` as the molecule, how does the Potency read?
A: Its Potency is “inactive”.

Q: With `O=C1c2ccccc2C(=O)C1c1ccc(Br)cc1` as the molecule, how does the Potency read?
A: Its Potency is “inactive”.

Q: With `CN1CCCN=C1COC(=O)C(O)(c1ccccc1)C1CCCCC1` (stereo not given) as the molecule, how does the Potency read?
A: The Potency was “inactive”.

Q: Which Potency does the source give for `CN1CC(=O)N2[C@H](c3ccc4c(c3)OCO4)c3[nH]c4ccccc4c3C[C@@H]2C1=O` here?
A: The Potency was “inactive”.

Q: For `c1ccc2sc(SN(C3CCCCC3)C3CCCCC3)nc2c1`, which Potency is on record?
A: Its Potency is “inactive”.

Q: Which Potency does the source give for `CCCCCCNC(=O)n1cc(F)c(=O)[nH]c1=O` here?
A: Its Potency is “inactive”.
